Source: PubChem BioAssay (NCI)
About 83,000 compounds went through this panel and 20% of them were active in at least one assay; those are over-represented in the sample as a whole.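 Note: values are percent growth. 100 is the growth of untreated cells, values between 100 and 0 indicate rising inhibition; between -100 and 0 indicates cell death.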 Calls of active or inactive are those of the source. The calls were made as follows: active = growth percent below 10; inactive = the rest.

The compounds below were run on KM12 colon (assay: NCI-60 one-dose screen, 48 h (100 = growth as untreated, 0 = no growth, -100 = all killed)). Details: 10 µM unless noted.
With `O=C1NCCS(=O)(=O)/C1=C\C=C\c1cccc(C(F)(F)F)c1` the growth was 43.9% (inactive). For `COC(=O)c1cc(-c2ccc(OC)c(OC)c2)[nH]c1N/N=C/c1c(Cl)cccc1Cl`, the growth was 28.7% (inactive). With `Oc1cccc(-c2nc(-c3n[nH]c(=S)n3-c3ccccc3)cc3c2[nH]c2ccccc23)c1` the growth was 13% (inactive).
